In PubChem BioAssay (NCATS):
Values joined by “and” are separate entries in the source; they are usually repeats but may differ in a detail not shown here. Equal values may be shown once. Unmarked numbers belong to inactive results. Inconclusive results are not listed. Entries that show only a call come without a potency. Active and inactive are the calls of the source. Unless noted, calls follow the shape of the dose curve; as a rule, active = well fitted curve in the direction sought with a large enough effect; inconclusive = small, poorly fitted or top-dose-only effect, or another doubt; inactive = no such curve, though single readings can be large; an effect the other way counts as inactive or inconclusive.

Assays:
[1] = Cell Viability - Jurkat (AID 426;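 active = dose-dependent loss of cell ATP signal giving a full or clear fitted curve, ranked by lower potency value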; also: potency is read from the fitted curve at half-maximal effect); conditions: qHTS
Procedure, shortened: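 Jurkat (clone E6-1, human T-cell leukemia) cells, 5000/well in complete medium, were exposed to compound for 40 hr at 37 °C. Viability was read as intracellular ATP by CellTiter-Glo luminescence; AC50 came from Hill fits of concentration-response data.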

[2] = Cell Viability - Hek293 (AID 427;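 active = compounds whose dose-response curve shows a full or clear partial loss of cell viability, called from curve shape rather than a numeric limit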;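 also: potency is read from the fitted curve at half-maximal effect; cells exposed to compound for 40 hours at 37 °C before reading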); conditions: qHTS
Procedure, shortened: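 qHTS, human embryonic kidney (adenovirus-transformed) cells; 40 hr cpd, 37 °C; CellTiter-Glo ATP luminescence. Norm: DMSO = 0, 100 uM tamoxifen = 100% inhibition. Hill-fit AC50.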

[3] = Cell Viability - NIH 3T3 (AID 541); conditions: NIH 3T3 cell viability, qHTS; activity change, negative = cytotoxicity: at 92.2 µM (top of the series); also: nearly all actives have a fitted effect of over 25% in size; also: potency is read from the fitted curve at half-maximal effect
Procedure, shortened: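 NIH 3T3 mouse embryo fibroblasts (1000 cells/well) were plated in complete medium and treated with compound for 40 hr at 37 °C. Viability was read as intracellular ATP by CellTiter-Glo luminescence; AC50 values came from Hill-equation fits of concentration-response data.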

[4] = Cell Viability - H-4-II-E (AID 543); conditions: H-4-II-E rat hepatoma viability; series mostly up to 92.2 µM; also: nearly all actives have a fitted effect of over 35% in size; also: potency is read from the fitted curve at half-maximal effect
Procedure, shortened: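 Rat hepatoma H-4-II-E cells (1500/well) were plated, incubated 5 hr at 37 °C, then exposed to compounds for 40 hr at 37 °C. Cellular ATP was read by CellTiter-Glo luminescence; AC50 came from Hill-equation fits of concentration-response data.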

[5] = Cellular Toxicity (caspase-3) Jurkat (AID 655); conditions: Jurkat caspase-3 activation, luminescence; caspase-3 activation: at 92.2 µM (top of the series), DMSO = 0%, tamoxifen = 100%;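 also: cells exposed to compound for 16 h at 37 °C before reading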; also: potency is read from the fitted curve at half-maximal effect
Procedure, shortened: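 Luminescent caspase-3/7 readout (aminoluciferin substrate cleavage) in human T-cell leukemia Jurkat cells after 16 hr compound exposure. Concentration-response normalized to DMSO and 100 uM tamoxifen; AC50 by standard Hill equation.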

[6] = Cellular Toxicity (caspase-3) SHSY5Y (AID 657); conditions: SH-SY5Y caspase-3 activation; series mostly up to 91.7 µM; also: potency is read from the fitted curve at half-maximal effect
Procedure, shortened: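 Luminescent caspase-3/7 readout (aminoluciferin release) in SH-SY5Y cells after 16 h compound exposure in complete medium. Activity scaled between DMSO basal and 10 uM staurosporine as 100%; concentration-response fitted to Hill equation for AC50.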

[7] = Cellular Toxicity (caspase-3) BJ (AID 658); conditions: BJ fibroblasts, luminescence; Potency: caspase-3 activation; series mostly up to 91.7 µM; also: potency is read from the fitted curve at half-maximal effect
Procedure, shortened: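 Readout: Caspase-Glo 3/7 luminescence increase in BJ cells after 16 hr treatment at 37 °C. Staurosporine and tamoxifen served as positive controls; AC50 values came from Hill modelling of data normalized to DMSO and 10 uM staurosporine.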

[8] = Cellular Toxicity (caspase-3) MRC-5 (AID 659); conditions: MRC-5 cells, luminescence, normalized: DMSO 0%, 10 µM staurosporine 100%; series mostly up to 91.7 µM
Procedure, shortened: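 Concentration-dependent caspase 3/7 activation is measured in human normal lung fibroblasts (MRC-5) following 16-hour treatment. AC50 values come from standard Hill-equation modeling of luminescence normalized to DMSO and 10 uM staurosporine.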

[9] = Cellular Toxicity (caspase-3) SK-N-SH (AID 661); conditions: SK-N-SH caspase-3 activation, qHTS; caspase-3 activation: at 91.7 µM (top of the series), DMSO as zero, staurosporine as full
Procedure, shortened: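 SK-N-SH human neuroblastoma cells (1500/well) were treated with compounds for 16 hr at 37 °C in complete medium; caspase 3/7 activity was read by Caspase-Glo luminescence. AC50 came from Hill fits of data normalized to DMSO and 10 uM staurosporine.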

[10] = Cellular Toxicity (caspase-3) Hek293 (AID 664); conditions: HEK293 caspase-3 activation, DMSO = 0%, 100 µM tamoxifen = 100%; at 92.2 µM (top of the series);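 also: cells exposed to compound for 16 h at 37 °C before readout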
Procedure, shortened: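 HEK293 cells were exposed to compounds in complete medium for 16 hr at 37 °C, then caspase-3/7 activity was read by Caspase-Glo 3/7 luminescence after 20 min at room temperature. Data normalized to DMSO and 100 uM tamoxifen; AC50 from Hill fits.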

[11] = Cellular Toxicity (caspase-3) NIH 3T3 (AID 666); conditions: NIH 3T3 caspase-3 activation, apoptosis/toxicity; series mostly up to 92.2 µM;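 also: caspase signal read after 16 h compound exposure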; also: potency is read from the fitted curve at half-maximal effect
Procedure, shortened: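 Mouse NIH 3T3 fibroblasts (1000 cells/well) were treated with compound for 16 hr at 37°C in complete medium; caspase-3/7 activity was read by Caspase-Glo luminescence. Normalized to DMSO and 100 uM tamoxifen; AC50 from Hill fits.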

[12] = MultiTox-Fluor Cytotoxicity Assay - LYMP1-001 - Dead Cells (AID 946); conditions: LYMP1-001 lymphoblastoid cells, dead-cell protease fluorescence; series mostly up to 92.2 µM; also: potency is read from the fitted curve at half-maximal effect
Procedure, shortened: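 Seed 2500 LYMP1-001 cells/well, incubate 5 hr at 37 C; add compound, 16 hr at 37 C; add MultiTox-Fluor reagent, 60 min RT; read dead-cell fluorescence Ex/Em=485/520. Normalize to DMSO and 15 uM tetraoctylammonium bromide.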

[13] = Cell Viability - LYMP1-002 - Assay at 16 hr (AID 948); conditions: LYMP1-002 lymphoblastoid cell viability; series mostly up to 92.2 µM; also: potency is read from the fitted curve at half-maximal effect
Procedure, shortened: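 LYMP1-002 human lymphoblastoid cells, 2500/well; 5 hr 37 C; cpd 16 hr 37 C; CellTiter-Glo 30 min RT; luminescence (ATP). Concentration-response, Hill-fit AC50. Pos ctrl tetraoctylammonium bromide.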

[14] = MultiTox-Fluor Cytotoxicity Assay - LYMP1-003 - Live Cells (AID 962); conditions: LYMP1-003 lymphoblastoid cells, MultiTox-Fluor live-cell protease fluorescence; series mostly up to 92.2 µM; also: potency is read from the fitted curve at half-maximal effect
Procedure, shortened: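 LYMP1-003 human lymphoblastoid cells (2500/well) in complete medium were preincubated 5 hr at 37 C, then exposed to compounds for 16 hr at 37 C. Live-cell protease cleavage of GF-AFC read by fluorescence (Ex/Em 405/510); AC50 from Hill fits.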

[15] = Cell Viability - LYMP1-003 - Assay at 24 hr (AID 963); conditions: LYMP1-003 lymphoblastoid cell viability; series mostly up to 92.2 µM; also: potency is read from the fitted curve at half-maximal effect
Procedure, shortened: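 Human lymphoblastoid LYMP1-003 cells (2500/well) were rested 5 hr at 37 C, then exposed to compounds in complete medium for 24 hr at 37 C. Cellular ATP was quantified by CellTiter-Glo luminescence, and AC50 values came from Hill fits of concentration-response data.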

[16] = Cell Viability - LYMP2-003 (AID 965); conditions: LYMP2-003 lymphoblastoid cell viability; series mostly up to 92.2 µM;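 also: cells exposed to compounds for 24 h before reading; nearly all actives have a fitted effect of over 50% in size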; also: potency is read from the fitted curve at half-maximal effect
Procedure, shortened: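 CellTiter-Glo luminescence (cellular ATP) after 24 h compound exposure at 37 C in complete medium; 2500 cells/well, 5 h settling beforehand. Concentration-response fitted to standard Hill equation for AC50. Tetraoctylammonium bromide served as positive control.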

[17] = Cell Viability - LYMP2-009 (AID 968); conditions: LYMP2-009 lymphoblastoid cell viability; series mostly up to 92.2 µM; also: nearly all actives have a fitted effect of over 55% in size; also: potency is read from the fitted curve at half-maximal effect
[18] = Cell Viability - LYMP2-021 (AID 974); conditions: LYMP2-021 lymphoblastoid cells viability; series mostly up to 92.2 µM;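 also: compound exposure lasts 24 hours at 37 °C; nearly all actives have a fitted effect of over 55% in size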; also: potency is read from the fitted curve at half-maximal effect
Procedure, shortened: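 Human lymphoblastoid cells (2500/well) were preincubated 5 hr at 37 C, then exposed to compounds for 24 hr at 37 C in complete medium. Intracellular ATP was read by CellTiter-Glo luminescence; AC50 came from Hill-equation fits of concentration-response data.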

[19] = Cell Viability - LYMP2-007 (AID 979); conditions: LYMP2-007 lymphoblastoid cell viability; series mostly up to 92.2 µM;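 also: cells exposed to compound for 24 h before reading; nearly all actives have a fitted effect of over 60% in size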; also: potency is read from the fitted curve at half-maximal effect
Procedure, shortened: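 Human lymphoblastoid cells (2500/well) were plated in complete medium, incubated 5 hr at 37 C, then exposed to compounds for 24 hr at 37 C. Intracellular ATP was read by CellTiter-Glo luminescence after 30 min at room temperature; AC50 from Hill fits.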

[20] = Cell Viability - LYMP1-002 - Assay at 24 hr (AID 993); conditions: LYMP1-002 lymphoblastoid cells viability; series mostly up to 92.2 µM; also: potency is read from the fitted curve at half-maximal effect
Procedure, shortened: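 Human lymphoblastoid LYMP1-002 cells, 2500/well in complete medium, were treated with compounds for 24 h at 37 C; intracellular ATP was read by CellTiter-Glo luminescence. AC50 values came from Hill-equation fits of qHTS concentration-response data.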

For `Cc1cccc(O)c1C`, the Potency [1] was greater than 92 µM, the Potency [2] was greater than 92 µM and the Potency [3] was “inactive”. The Potency [4] was “inactive”, the Potency [5] was “inactive” and the Potency [6] was “inactive”. For the same molecule, the Potency [7] was “inactive”, the outcome [8] was “inactive” and the caspase-3 activation [9] was -0.783%. For the same molecule, the caspase-3 activation [10] was 0.349%, the Potency [11] was “inactive” and the Potency [12] was “inactive”. The Potency [13] was “inactive”, the Potency [14] was “inactive” and the Potency [15] was “inactive”. The Potency [16] was “inactive”, the Potency [17] was “inactive” and the Potency [18] was “inactive”. For the same molecule, the Potency [19] was “inactive” and the Potency [20] was “inactive”.

For `ClC1=C(Cl)C(Cl)(Cl)C(Cl)=C1Cl`, the Potency [1] was 1.88 µM (active), the Potency [2] was greater than 92 µM and the activity change, negative = cytotoxicity [3] was -125% (active). For the same molecule, the Potency [4] was “inactive”, the Potency [5] was 0.316 µM (active) and the Potency [6] was “inactive”. The Potency [7] was 3.98 µM (active), the outcome [8] was “inactive” and the caspase-3 activation [10] was 131% (active). The Potency [11] was “inactive”, the Potency [12] was “inactive” and the Potency [13] was “inactive”. For the same molecule, the Potency [14] was “inactive”, the Potency [15] was “inactive” and the Potency [16] was “inactive”. The Potency [20] was “inactive”.

In the case of `CCCCCC/C(C=O)=C\c1ccccc1`, the Potency [1] is reported as greater than 92 µM, the Potency [2] is reported as greater than 92 µM and the Potency [3] is reported as “inactive”. For the same molecule, the Potency [4] was “inactive”, the Potency [5] was “inactive” and the Potency [6] was “inactive”. For the same molecule, the Potency [7] was “inactive”, the outcome [8] was “inactive” and the caspase-3 activation [9] was -0.582%. For the same molecule, the caspase-3 activation [10] was 2.43%, the Potency [11] was “inactive” and the Potency [12] was “inactive”. The Potency [13] was “inactive”, the Potency [14] was “inactive” and the Potency [15] was “inactive”. For the same molecule, the Potency [16] was “inactive”, the Potency [17] was “inactive” and the Potency [18] was “inactive”. For the same molecule, the Potency [19] was “inactive” and the Potency [20] was “inactive”.

For `CN1[C@H]2CC(OC(=O)[C@H](CO)c3ccccc3)C[C@H]1[C@H]1O[C@H]12` (stereo partly specified), the Potency [1] was greater than 92 µM, the Potency [2] was greater than 92 µM and the Potency [3] was “inactive”. For the same molecule, the Potency [4] was “inactive”, the Potency [5] was “inactive” and the Potency [6] was “inactive”. For the same molecule, the Potency [7] was “inactive”, the outcome [8] was “inactive” and the caspase-3 activation [9] was -1.73% and -0.623%. The caspase-3 activation [10] was -1.68% and 4.08%, the Potency [11] was “inactive” and the Potency [12] was “inactive”. The Potency [13] was “inactive”, the Potency [14] was “inactive” and the Potency [15] was “inactive”. The Potency [16] was “inactive”, the Potency [17] was “inactive” and the Potency [18] was “inactive”. The Potency [19] was “inactive” and the Potency [20] was “inactive”.

For `O=C(/C=C/c1ccc(O)c(O)c1)OC1C[C@](O)(C(=O)O)C[C@@H](O)[C@H]1O` (stereo partly specified), the Potency [1] was greater than 92 µM, the Potency [2] was greater than 92 µM and the Potency [3] was “inactive”. For the same molecule, the Potency [4] was “inactive”, the Potency [5] was “inactive” and the Potency [6] was “inactive”. For the same molecule, the Potency [7] was “inactive”, the outcome [8] was “inactive” and the caspase-3 activation [9] was 0.0888% and -0.0196%. For the same molecule, the caspase-3 activation [10] was 0.862% and -1.58%, the Potency [11] was “inactive” and the Potency [12] was “inactive”. The Potency [13] was “inactive”, the Potency [14] was “inactive” and the Potency [15] was “inactive”. The Potency [16] was “inactive”, the Potency [17] was “inactive” and the Potency [18] was “inactive”. The Potency [19] was “inactive” and the Potency [20] was “inactive”.

In the case of `C=CC(=O)OCC(CO)(COC(=O)C=C)COC(=O)C=C`, the Potency [1] is reported as 1.6 µM (active), the Potency [2] is reported as 8.68 µM (active) and the Potency [3] is reported as 2 µM (active). The Potency [4] was 2.51 µM (active), the caspase-3 activation [5] was -6.15% (active) and the Potency [6] was 2.51 µM (active). For the same molecule, the caspase-3 activation [9] was -3.53% (active), the caspase-3 activation [10] was -6.03% and the Potency [11] was “inactive”.

In the case of `CCCCCCCC[N+](CCCCCCCC)(CCCCCCCC)CCCCCCCC`, the Potency [1] is reported as 7.74 µM (active), the Potency [2] is reported as 7.17 µM (active) and the Potency [3] is reported as 3.16 µM (active). For the same molecule, the Potency [4] was 12.6 µM (active), the Potency [5] was 12.6 µM (active) and the Potency [7] was 12.6 µM (active). For the same molecule, the Potency [11] was 31.6 µM (active), the Potency [12] was 6.31 µM (active) and the Potency [13] was 6.31 µM (active). The Potency [14] was 12.6 µM (active), the Potency [15] was 7.94 µM (active) and the Potency [16] was 10 µM (active). For the same molecule, the Potency [17] was 3.98 µM (active), the Potency [18] was 7.94 µM (active) and the Potency [19] was 2.51 µM (active). For the same molecule, the Potency [20] was 3.16 µM (active).
